About 79,000 compounds went through this panel and 15% of them were active in at least one assay; those are over-represented in the sample as a whole. A number with no mark means an inactive call. Active and inactive are the calls of the source. Rule as the data show it: active = growth inhibition above about 70%; inactive = the rest.

Experiment [1] can be described thus: NCI Yeast Anticancer Drug Screen. Data for the rad50 strain (AID 155).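 Also: 0% = growth of vehicle-only cultures of the same strain.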 The note with it: S. cerevisiae rad50 strain growth inhibition, hits give high values. Put shortly: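 Genetically altered yeast (DNA repair pathway); compound treatment; growth inhibition vs vehicle ctrl.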
Experiment [2] in a line: NCI Yeast Anticancer Drug Screen. Data for the mec2-1 strain (AID 157). The note with it: S. cerevisiae mec2-1 strain, hits give high values. Put shortly: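 Mutant yeast (mec2-1) grown with compound; growth inhibition relative to vehicle control reported.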
Experiment [3] can be described thus: NCI Yeast Anticancer Drug Screen. Data for the sgs1 mgt1 strain (AID 161).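 Also: 0% = growth of cultures given vehicle only.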 The note with it: S. cerevisiae sgs1 mgt1 strain, hits give high values. Summed up:
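Percent growth inhibition was derived by comparing compound-exposed mutant yeast with vehicle-exposed cultures. The strain carries alterations in DNA damage repair.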

Experiment [4] is described as follows: NCI Yeast Anticancer Drug Screen. Data for the cln2 rad14 strain (AID 165).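 Also: 0% = growth equal to vehicle treated cultures.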 The note with it: S. cerevisiae cln2 rad14 strain, hits give high values. Summed up: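 Readout is yeast growth inhibition versus vehicle-treated controls, using a strain with cln2 and rad14 alterations exposed to compound.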
Experiment [5] in a line: NCI Yeast Anticancer Drug Screen. Data for the bub3 strain (AID 167). The note with it: S. cerevisiae bub3 mutant strain, hits give high values. Summed up: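 Yeast carrying a defined mutation is treated with each compound, and growth is compared with that of vehicle-exposed cells to give inhibition.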
The nature of experiment [6]: NCI Yeast Anticancer Drug Screen. Data for the mlh1 rad18 strain (AID 175). The note with it: S. cerevisiae mlh1 rad18 strain growth inhibition, hits give high values. Put shortly: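 Genetically defined yeast (DNA repair-deficient) exposed to compounds; growth inhibition determined relative to vehicle.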
Where [7] appears, read: at 5.0 µM (retest, dose inferred, filed as 0.5).
[8] abbreviates: at 50.0 µM (retest, dose inferred, filed as 5.0).

Turning to `O=C(C[P+](c1ccccc1)(c1ccccc1)c1ccccc1)c1ccccc1`, the growth inhibition was 0% in experiment [1] (setting [7]); 10% in experiment [1] (setting [8]); 11.8% in experiment [1] (at 50.0 µM); 9% in experiment [2] (setting [7]); 14% in experiment [2] (setting [8]); 23.4% in experiment [2] (at 50.0 µM). Also, the growth inhibition was -7% in experiment [3] (setting [7]); 11% in experiment [3] (setting [8]); 22.1% in experiment [3] (at 50.0 µM); 18% in experiment [4] (setting [7]); 12% in experiment [4] (setting [8]); 8% in experiment [4] (at 50.0 µM). Also, the growth inhibition in experiment [5] (setting [7]) is 2%; in experiment [5] (setting [8]), 8%; in experiment [5] (at 50.0 µM) it was 16.6%; in experiment [6] (setting [7]), 5%; in experiment [6] (setting [8]), -46%; in experiment [6] (at 50.0 µM), 34.6%.

Turning to `O=C(CCl)N(c1ccccc1)c1ccccc1`, the growth inhibition is 5% in experiment [1] (setting [7]); 59% in experiment [1] (setting [8]); 89.7% (active) in experiment [1] (at 50.0 µM); 3% in experiment [2] (setting [7]); 59% in experiment [2] (setting [8]); 90.2% (active) in experiment [2] (at 50.0 µM). Besides, the growth inhibition in experiment [3] (setting [7]) was 1%; in experiment [3] (setting [8]), 54%; in experiment [3] (at 50.0 µM), 91.8% (active); in experiment [4] (setting [7]), 1%; in experiment [4] (setting [8]), 39%; in experiment [4] (at 50.0 µM) it was 68.5%. For the same compound, the growth inhibition in experiment [5] (setting [7]) was 8%; in experiment [5] (setting [8]), 63%; in experiment [5] (at 50.0 µM) it was 86.5% (active); in experiment [6] (setting [7]) it was 2%; in experiment [6] (setting [8]), 73% (active); in experiment [6] (at 50.0 µM), 92.8% (active).

Take `CC[n+]1ccc(Nc2ccc(NC(=O)c3ccc(Nc4cc[n+](CC)c5ccc([N+](=O)[O-])cc45)cc3)cc2)cc1`: the growth inhibition in experiment [1] (setting [7]) was 84% (active); in experiment [1] (setting [8]), 97% (active); in experiment [1] (at 50.0 µM) it was 99% (active); in experiment [2] (setting [7]), 14%; in experiment [2] (setting [8]), 97% (active); in experiment [2] (at 50.0 µM), 99% (active). In addition, the growth inhibition in experiment [3] (setting [7]) was 84% (active); in experiment [3] (setting [8]) it was 98% (active); in experiment [3] (at 50.0 µM) it was 99.5% (active); in experiment [4] (setting [7]), 72% (active); in experiment [4] (setting [8]), 96% (active); in experiment [4] (at 50.0 µM), 97% (active). The growth inhibition was 72% (active) in experiment [5] (setting [7]); 97% (active) in experiment [5] (setting [8]); 99.1% (active) in experiment [5] (at 50.0 µM); 82% (active) in experiment [6] (setting [7]); 97% (active) in experiment [6] (setting [8]); 97.8% (active) in experiment [6] (at 50.0 µM).

Take `CCOc1ccc2c(c1)/C(=C\C=C\C1CC(C)C3CC(OCC)CCC3N1CC)CC(C)N2CC` (stereo not given): the growth inhibition was -7% in experiment [1] (setting [7]); 85% (active) in experiment [1] (setting [8]); 28.6% in experiment [1] (at 50.0 µM); -1% in experiment [2] (setting [7]); 88% (active) in experiment [2] (setting [8]); 88.2% (active) in experiment [2] (at 50.0 µM). Moreover, the growth inhibition was -10% in experiment [3] (setting [7]); 92% (active) in experiment [3] (setting [8]); 33.9% in experiment [3] (at 50.0 µM); 0% in experiment [4] (setting [7]); 83% (active) in experiment [4] (setting [8]); 83% (active) in experiment [4] (at 50.0 µM). Also, the growth inhibition in experiment [5] (setting [7]) is 4%; in experiment [5] (setting [8]), 82% (active); in experiment [5] (at 50.0 µM) it was 83.7% (active); in experiment [6] (setting [7]), 0%; in experiment [6] (setting [8]) it was 86% (active); in experiment [6] (at 50.0 µM), 81.5% (active).

For `N#CCc1cccc2ccccc12`, the growth inhibition in experiment [1] (setting [7]) is 3%; in experiment [1] (setting [8]), 6%; in experiment [1] (at 50.0 µM), 13.7%; in experiment [2] (setting [7]), 1%; in experiment [2] (setting [8]), 10%; in experiment [2] (at 50.0 µM), -16.8%. Moreover, the growth inhibition is 0% in experiment [3] (setting [7]); 4% in experiment [3] (setting [8]); -14.2% in experiment [3] (at 50.0 µM); -2% in experiment [4] (setting [7]); 3% in experiment [4] (setting [8]); -17.1% in experiment [4] (at 50.0 µM). Further, the growth inhibition in experiment [5] (setting [7]) was 0%; in experiment [5] (setting [8]), -4%; in experiment [5] (at 50.0 µM), -9.9%; in experiment [6] (setting [7]), 5%; in experiment [6] (setting [8]) it was 10%; in experiment [6] (at 50.0 µM) it was 5%.

As to `Nc1cc(-c2ccccc2)ccc1O`, the growth inhibition in experiment [1] (setting [7]) was 5%; in experiment [1] (setting [8]) it was 63%; in experiment [1] (at 50.0 µM) it was 98.7% (active); in experiment [2] (setting [7]), -2%; in experiment [2] (setting [8]), 80% (active); in experiment [2] (at 50.0 µM), 97.9% (active). Moreover, the growth inhibition is 5% in experiment [3] (setting [7]); 37% in experiment [3] (setting [8]); 93.6% (active) in experiment [3] (at 50.0 µM); -3% in experiment [4] (setting [7]); 6% in experiment [4] (setting [8]); 79.1% (active) in experiment [4] (at 50.0 µM). Moreover, the growth inhibition in experiment [5] (setting [7]) was 0%; in experiment [5] (setting [8]) it was 29%; in experiment [5] (at 50.0 µM), 99.1% (active); in experiment [6] (setting [7]) it was 8%; in experiment [6] (setting [8]) it was 89% (active); in experiment [6] (at 50.0 µM), 99.5% (active).

On to `CN(C)c1ccc(C(=C2C=CC(=[N+](C)C)C=C2)c2ccc(N(C)C)cc2)cc1`, for which the growth inhibition is 99% (active) in experiment [1] (setting [7]); 90% (active) in experiment [1] (setting [8]); 94.9% (active) in experiment [1] (at 50.0 µM); 99% (active) in experiment [2] (setting [7]); 95% (active) in experiment [2] (setting [8]); 95% (active) in experiment [2] (at 50.0 µM). The growth inhibition in experiment [3] (setting [7]) is 99% (active); in experiment [3] (setting [8]) it was 95% (active); in experiment [3] (at 50.0 µM) it was 94.8% (active); in experiment [4] (setting [7]) it was 99% (active); in experiment [4] (setting [8]), 93% (active); in experiment [4] (at 50.0 µM) it was 87.2% (active). The growth inhibition in experiment [5] (setting [7]) is 99% (active); in experiment [5] (setting [8]), 91% (active); in experiment [5] (at 50.0 µM), 94.8% (active); in experiment [6] (setting [7]), 99% (active); in experiment [6] (setting [8]), 90% (active); in experiment [6] (at 50.0 µM) it was 91.2% (active).

Turning to `S=C(SSC(=S)N1CCOCC1)N1CCOCC1`, the growth inhibition in experiment [1] (setting [7]) is 97% (active); in experiment [1] (setting [8]), 99% (active); in experiment [1] (at 50.0 µM) it was 99.3% (active); in experiment [2] (setting [7]), 99% (active); in experiment [2] (setting [8]) it was 100% (active); in experiment [2] (at 50.0 µM) it was 99.6% (active). In addition, the growth inhibition was 99% (active) in experiment [3] (setting [7]); 99% (active) in experiment [3] (setting [8]); 99.2% (active) in experiment [3] (at 50.0 µM); 61% in experiment [4] (setting [7]); 99% (active) in experiment [4] (setting [8]); 99% (active) in experiment [4] (at 50.0 µM). In addition, the growth inhibition is 98% (active) in experiment [5] (setting [7]); 99% (active) in experiment [5] (setting [8]); 99.5% (active) in experiment [5] (at 50.0 µM); 98% (active) in experiment [6] (setting [7]); 99% (active) in experiment [6] (setting [8]); 99.5% (active) in experiment [6] (at 50.0 µM).

In the case of `CC1(C)CCC2(C(=O)O)C(O)CC3(C)C(=CCC4C5(C)CCC(OC6OCC(O)C(O)C6OC6OCC(O)C(O)C6OC6OCC(O)C(OC7OC(CO)C(O)C(O)C7O)C6O)C(C)(C)C5CCC43C)C2C1` (stereo not given), the growth inhibition in experiment [1] (setting [7]) is 8%; in experiment [1] (setting [8]) it was 99% (active); in experiment [1] (at 50.0 µM), 77.3% (active); in experiment [2] (setting [7]), 7%; in experiment [2] (setting [8]), 99% (active); in experiment [2] (at 50.0 µM), 87.3% (active). For the same compound, the growth inhibition in experiment [3] (setting [7]) is 6%; in experiment [3] (setting [8]) it was 99% (active); in experiment [3] (at 50.0 µM), 88% (active); in experiment [4] (setting [7]), 5%; in experiment [4] (setting [8]), 99% (active); in experiment [4] (at 50.0 µM) it was 86.6% (active). Further, the growth inhibition in experiment [5] (setting [7]) was 17%; in experiment [5] (setting [8]) it was 100% (active); in experiment [5] (at 50.0 µM) it was 86.5% (active); in experiment [6] (setting [7]) it was 14%; in experiment [6] (setting [8]), 99% (active); in experiment [6] (at 50.0 µM), -30.2%.

In the case of `CCCOC(=O)c1nc(N(CC2CCCCC2)C(=O)NC)sc1/N=C/c1ccccc1`, the growth inhibition in experiment [1] (setting [7]) was 67%; in experiment [1] (setting [8]) it was 86% (active); in experiment [1] (at 50.0 µM), 5.15%; in experiment [2] (setting [7]), 62%; in experiment [2] (setting [8]), 90% (active); in experiment [2] (at 50.0 µM) it was -18.9%. In addition, the growth inhibition in experiment [3] (setting [7]) was 45%; in experiment [3] (setting [8]) it was 91% (active); in experiment [3] (at 50.0 µM) it was 4.25%; in experiment [4] (setting [7]), 68%; in experiment [4] (setting [8]), 88% (active); in experiment [4] (at 50.0 µM) it was 37.9%. For the same compound, the growth inhibition in experiment [5] (setting [7]) was 77% (active); in experiment [5] (setting [8]) it was 92% (active); in experiment [5] (at 50.0 µM), 10.8%; in experiment [6] (setting [7]), 73% (active); in experiment [6] (setting [8]), 92% (active); in experiment [6] (at 50.0 µM), -10.2%.

For the origin of these results see PubChem BioAssay (NCI).
